Experimental data: PubChem BioAssay (Tox21)
Inconclusive results are not listed. Active and inactive are the calls of the source. Unless noted, the call rests on the fitted dose curve; in most records, active means well fitted curve in the direction sought with a large enough effect in the repeat runs; inconclusive means weak or mixed curves; inactive means no such curve, though single readings can be large; an effect the other way counts as inactive or inconclusive.

What was measured:
[1] = A CellTox Green Cytotoxicity Assay to monitor cytotoxicity in HepG2 cells - 24 hour (AID 1224878); further: nearly all actives have a fitted effect of over 45% in size
Outline: (§1)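 Using 1536-well format, dye-containing HepG2 suspension was seeded, allowed 5 h at 37 C/5% CO2, dosed by pintool with compounds, positive and negative controls, and imaged for fluorescence across 40 h.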

[2] = A CellTox Green Cytotoxicity Assay to monitor cytotoxicity in HepG2 cells - 40 hour (AID 1224879); further: nearly all actives have a fitted effect of over 40% in size
Outline: as §1

[3] = qHTS RealTime-Glo MT Cell Viability Assay in HEK293 cells - 0 hour (AID 1224880); further: top concentration of the series differs between compounds; nearly all actives have a fitted effect of over 45% in size
Outline: (§2)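 Viable HEK293 cells reduce a cell-permeant prosubstrate; the product diffuses out and is consumed by NanoLuc in the medium to give light. Compounds went in after a 5 h incubation and plates were read over the treatment course.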

[4] = A CellTox Green Cytotoxicity Assay to monitor cytotoxicity in HEK293 cells - 32 hour (AID 1224881); further: nearly all actives have a fitted effect of over 40% in size
Outline: (§3)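 Fluorescence intensity, read at 0, 8, 16, 24, 32 and 40 h of compound treatment, reflected dye binding to DNA of dead HEK293 cells; compounds (23 nL, DMSO) were added 5 h after plating cells with reagent.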

[5] = A CellTox Green Cytotoxicity Assay to monitor cytotoxicity in HepG2 cells - 0 hour (AID 1224882); further: nearly all actives have a fitted effect of over 35% in size
Outline: as §1

[6] = A CellTox Green Cytotoxicity Assay to monitor cytotoxicity in HepG2 cells - 32 hour (AID 1224883); further: nearly all actives have a fitted effect of over 50% in size
Outline: as §1

[7] = A CellTox Green Cytotoxicity Assay to monitor cytotoxicity in HEK293 cells - 8 hour (AID 1224884); further: nearly all actives have a fitted effect of over 35% in size
Outline: as §3

[8] = qHTS RealTime-Glo MT Cell Viability Assay in HepG2 cells - 16 hour (AID 1224885); further: nearly all actives have a fitted effect of over 50% in size
Outline: (§4)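 qHTS, HepG2, 600 cells/well, RealTime-Glo (NanoLuc + prosubstrate) added with cells; 5 h preincubation; DMSO compound addition; 37 C; luminescence at 0/8/16/24/32/40 h.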

[9] = qHTS RealTime-Glo MT Cell Viability Assay in HEK293 cells - 24 hour (AID 1224886); further: top concentration of the series differs between compounds; nearly all actives have a fitted effect of over 50% in size
Outline: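 Assay medium contained NanoLuc luciferase plus cell-permeant prosubstrate, added with HEK293 cells at 600 cells/well. After 5 h at 37 C/5% CO2 compounds were added; plates stayed at 37 C for 40 h with serial luminescence reads.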

[10] = qHTS RealTime-Glo MT Cell Viability Assay in HEK293 cells - 8 hour (AID 1224887); further: top concentration of the series differs between compounds; nearly all actives have a fitted effect of over 50% in size
Outline: as §2

[11] = qHTS RealTime-Glo MT Cell Viability Assay in HepG2 cells - 0 hour (AID 1224889); further: nearly all actives have a fitted effect of over 50% in size
Outline: as §4

[12] = A CellTox Green Cytotoxicity Assay to monitor cytotoxicity in HepG2 cells - 8 hour (AID 1224890); further: nearly all actives have a fitted effect of over 45% in size
Outline: as §1

[13] = qHTS assay to identify small molecule antagonists of the estrogen receptor alpha (ER-alpha) signaling pathway using the BG1 cell line in the presence of 0.1 nM 17-beta-estradiol - cell viability counter screen (AID 1259241); further: nearly all actives have a fitted effect of over 40% in size
Outline: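 VM7Luc4E2 cells (endogenous ER-alpha, 4×ERE-luciferase), hormone-starved 5 days in charcoal-stripped FBS, were treated with compounds plus 0.1 nM 17beta-estradiol for 22 hr at 37C; viability read in same wells as CellTiter-Fluor live-cell protease fluorescence.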

[14] = qHTS assay to identify small molecule antagonists of the androgen receptor (AR) signaling pathway using the MDA cell line in the presence of 0.5 nM R1881 - cell viability counter screen (AID 1259242); further: nearly all actives have a fitted effect of over 45% in size
Outline: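 Viability of MDA-kb2 cells was multiplexed with the luciferase AR readout; after 16 hr with compounds and R1881 at 0.5 nM final, CellTiter-Fluor fluorescence was recorded.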

[15] = qHTS assay to identify small molecule phospholipidosis (PLD) inducers (AID 1259344; active means well fitted curve in the direction sought with a large enough effect; an effect the other way counts as inactive or inconclusive)
Outline: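 HepG2 cells on collagen I, attached 4 h at 37 C, were co-treated with compound and LipidTOX Red dye for 24 h at 37 C, then fixed with paraformaldehyde plus Hoechst 33342 and imaged by high-content microscopy for phospholipid accumulation.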

[16] = A CellTox Green Cytotoxicity Assay to monitor cytotoxicity in HEK293 cells - 16 hour (AID 1224888); further: nearly all actives have a fitted effect of over 35% in size
Outline: as §3

[17] = target: Estrogen receptor (Homo sapiens) (UniProt P03372); experiment: qHTS assay to identify small molecule antagonists of the estrogen receptor alpha (ER-alpha) signaling pathway using the BG1 cell line in the presence of 0.1 nM 17-beta-estradiol (AID 1259244); further: nearly all actives have a fitted effect of over 50% in size
Chain of Estrogen receptor (Homo sapiens) (P03372 whole entry, looked up): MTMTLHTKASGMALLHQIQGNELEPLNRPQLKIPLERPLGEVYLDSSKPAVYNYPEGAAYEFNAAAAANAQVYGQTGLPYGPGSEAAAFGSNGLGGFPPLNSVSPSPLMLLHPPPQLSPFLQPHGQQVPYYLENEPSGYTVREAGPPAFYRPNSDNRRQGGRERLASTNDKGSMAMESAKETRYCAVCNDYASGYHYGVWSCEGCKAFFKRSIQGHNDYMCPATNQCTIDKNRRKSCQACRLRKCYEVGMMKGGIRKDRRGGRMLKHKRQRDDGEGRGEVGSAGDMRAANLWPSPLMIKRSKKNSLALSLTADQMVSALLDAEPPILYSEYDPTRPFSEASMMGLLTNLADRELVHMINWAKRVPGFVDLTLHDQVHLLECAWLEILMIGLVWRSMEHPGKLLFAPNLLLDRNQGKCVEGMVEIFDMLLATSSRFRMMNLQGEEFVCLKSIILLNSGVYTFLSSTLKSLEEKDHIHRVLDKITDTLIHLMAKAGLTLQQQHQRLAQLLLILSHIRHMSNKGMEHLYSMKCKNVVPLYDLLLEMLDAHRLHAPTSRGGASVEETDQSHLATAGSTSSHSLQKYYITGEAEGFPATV
Outline: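 Estradiol at 0.1 nM (final) stimulates the endogenous ER-alpha of VM7Luc4E2 cells carrying an ERE-driven luciferase; compounds are co-incubated 22 h at 37C and luciferase output quantified by luminescence.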

[18] = qHTS assay to identify small molecule HDAC inhibitors (AID 1259364)
Outline: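 Read-out: luminescence of HDAC-Glo I/II reagent, 30 min RT, reflecting class I/II deacetylase activity in whole HCT-116 cells pre-exposed 2 h to DMSO-dissolved compounds.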

[19] = target: Androgen receptor (Homo sapiens) (UniProt P10275); experiment: qHTS assay to identify small molecule antagonists of the androgen receptor (AR) signaling pathway using the MDA cell line in the presence of 0.5 nM R1881 (AID 1259243); further: nearly all actives have a fitted effect of over 50% in size
Chain of Androgen receptor (Homo sapiens) (P10275 whole entry, looked up): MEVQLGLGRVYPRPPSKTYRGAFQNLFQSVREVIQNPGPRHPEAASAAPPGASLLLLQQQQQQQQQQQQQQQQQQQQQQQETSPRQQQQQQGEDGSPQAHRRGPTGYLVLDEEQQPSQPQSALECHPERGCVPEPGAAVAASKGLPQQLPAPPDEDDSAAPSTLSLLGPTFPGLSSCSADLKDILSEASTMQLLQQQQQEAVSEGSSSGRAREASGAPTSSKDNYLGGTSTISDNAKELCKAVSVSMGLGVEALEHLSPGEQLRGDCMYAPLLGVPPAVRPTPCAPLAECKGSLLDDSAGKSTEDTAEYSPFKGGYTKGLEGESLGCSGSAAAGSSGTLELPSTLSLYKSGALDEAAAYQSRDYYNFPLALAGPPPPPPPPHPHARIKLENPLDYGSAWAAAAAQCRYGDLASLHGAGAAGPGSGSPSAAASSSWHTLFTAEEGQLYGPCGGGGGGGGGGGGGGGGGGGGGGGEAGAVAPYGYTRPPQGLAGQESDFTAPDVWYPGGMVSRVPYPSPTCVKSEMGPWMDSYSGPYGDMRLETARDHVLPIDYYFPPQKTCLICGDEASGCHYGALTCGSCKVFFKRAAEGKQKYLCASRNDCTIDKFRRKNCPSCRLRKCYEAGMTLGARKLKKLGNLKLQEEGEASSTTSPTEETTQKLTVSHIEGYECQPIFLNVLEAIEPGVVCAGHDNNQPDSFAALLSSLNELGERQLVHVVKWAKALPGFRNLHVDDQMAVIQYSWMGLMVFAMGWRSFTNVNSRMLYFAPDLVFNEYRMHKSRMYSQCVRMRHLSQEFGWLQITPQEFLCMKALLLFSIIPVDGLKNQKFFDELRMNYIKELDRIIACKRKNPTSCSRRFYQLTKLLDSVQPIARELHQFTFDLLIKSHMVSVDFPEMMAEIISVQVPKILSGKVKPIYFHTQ
Outline: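 Reporter cells cultured without CO2 receive test chemicals, then 0.5 nM R1881 final; after 16 hr at 37C, ONE-Glo is added and light output recorded.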
On the % scale 0 is the no-effect control and ±100 the full control effect.

c1ccc2c(CC3=NCCN3)cccc2c1
inactive: Potency [1] | Potency [2] | Potency [3] | Potency [4] | Potency [5] | Potency [6] | Potency [7] | outcome [8] | Potency [9] | Potency [10] | Potency [11] | Potency [12] | outcome [13] | outcome [14] | outcome [15]

Cc1cc(C)c(C(=O)O)c(C)c1
inactive: Potency [1] | Potency [3] | Potency [4] | Potency [5] | Potency [6] | outcome [8] | Potency [9] | Potency [10] | Potency [16] | Potency [11] | Potency [12] | outcome [13] | outcome [14] | outcome [17] | Potency [18]

CO[C@@]1(NC(=O)Cc2cccs2)C(=O)N2C(C(=O)O)=C(COC(N)=O)CS[C@@H]21
inactive: Potency [1] | Potency [3] | Potency [4] | Potency [5] | Potency [6] | Potency [7] | outcome [8] | Potency [9] | Potency [10] | Potency [16] | Potency [11] | Potency [12] | outcome [13] | outcome [14] | outcome [17] | outcome [15] | Potency [18]

CCCCCCCCCOC(=O)c1ccccc1C(=O)OCCCCCCCCC
inactive: Potency [1] | Potency [2] | Potency [3] | Potency [4] | Potency [5] | Potency [7] | outcome [8] | Potency [9] | Potency [10] | Potency [16] | Potency [11] | Potency [12] | outcome [13] | outcome [14] | Potency [19] | outcome [17] | Potency [18]

CCC(C)C(C)=O (centres undefined)
inactive: Potency [1] | Potency [2] | Potency [3] | Potency [4] | Potency [5] | Potency [6] | outcome [8] | Potency [9] | Potency [10] | Potency [16] | Potency [11] | Potency [12] | outcome [13] | outcome [14] | outcome [17]

C#CCN[C@@H]1CCc2ccccc21
inactive: Potency [1] | Potency [2] | Potency [3] | Potency [4] | Potency [5] | Potency [7] | outcome [8] | Potency [9] | Potency [10] | Potency [16] | Potency [11] | Potency [12] | outcome [13] | outcome [14] | Potency [19] | outcome [17] | outcome [15]

COC(=O)CCCCC(CCSS/C(CCO)=C(\C)N(C=O)Cc1cnc(C)nc1N)SC(C)=O (centres undefined)
inactive: Potency [3] | Potency [4] | Potency [5] | Potency [6] | Potency [7] | outcome [8] | Potency [9] | Potency [10] | Potency [11] | Potency [12] | outcome [13] | outcome [14] | Potency [19] | outcome [17] | Potency [18]

CCCCCCCCCCOC(C)=O
inactive: Potency [1] | Potency [2] | Potency [4] | Potency [5] | Potency [6] | outcome [8] | Potency [9] | Potency [10] | Potency [16] | Potency [11] | Potency [12] | outcome [13] | outcome [14] | outcome [17]

CC(C)OC(=O)CCC(=O)OC(C)C
inactive: Potency [1] | Potency [2] | Potency [3] | Potency [4] | Potency [5] | Potency [6] | Potency [7] | outcome [8] | Potency [9] | Potency [10] | Potency [16] | Potency [11] | Potency [12] | outcome [13] | outcome [14] | Potency [18]

CCCCCCCCCCCCCCCCCCOCCO
inactive: cytotoxicity [1] 0.951% [at 15.8 µM] | cytotoxicity increase [2] 2.96% [at 15.8 µM] | activity change, negative = cytotoxicity [3] 18.7% [at 15.8 µM] | cytotoxicity increase [4] 8.15% [at 15.8 µM] | cytotoxicity [5] -0.0743% [at 15.8 µM] | cytotoxicity increase [7] -0.0989% [at 15.8 µM] | activity change, negative = cytotoxic [8] 1.39% [at 15.8 µM] | activity change, negative = cytotoxicity [9] -7.08% [at 15.8 µM] | activity change, negative = cytotoxicity [10] 1.44% [at 15.8 µM] | activity change [16] 5.03% [at 15.8 µM, stronger effect = higher value] | activity change, negative = cytotoxicity [11] 2.77% [at 15.8 µM] | cytotoxicity increase [12] -4.91% [at 15.8 µM] | activity change, negative = cytotoxicity [13] 4.04% [at 19 µM] | viability change, negative = cytotoxic [14] -0.694% [at 19 µM] | activity change, negative = inhibition [17] -1.58% [at 19 µM] | activity change, negative = inhibition [18] -2.36% [at 19 µM]

O=C(CCCCC(=O)Nc1c(I)cc(I)c(C(=O)O)c1I)Nc1c(I)cc(I)c(C(=O)O)c1I
inactive: Potency [3] | Potency [4] | Potency [5] | outcome [8] | Potency [9] | Potency [10] | Potency [16] | Potency [11] | Potency [12] | outcome [13] | outcome [14] | outcome [17] | outcome [15] | Potency [18]

CCOC(=O)CC1(C)OCC(C)O1 (centres undefined)
inactive: Potency [1] | Potency [2] | Potency [3] | Potency [4] | Potency [5] | Potency [6] | outcome [8] | Potency [9] | Potency [10] | Potency [11] | Potency [12] | outcome [13] | outcome [14] | outcome [17] | Potency [18]

CC1=C(C(=O)O)N2C(=O)[C@@H](NC(=O)[C@H](N)c3ccccc3)[C@H]2SC1
inactive: Potency [1] | Potency [3] | Potency [4] | Potency [5] | Potency [6] | Potency [7] | outcome [8] | Potency [9] | Potency [10] | Potency [16] | Potency [11] | Potency [12] | outcome [13] | outcome [14] | outcome [17] | outcome [15] | Potency [18]

CCCSSCCC
inactive: Potency [1] | Potency [2] | Potency [3] | Potency [4] | Potency [5] | Potency [6] | Potency [7] | outcome [8] | Potency [9] | Potency [10] | Potency [16] | Potency [11] | Potency [12] | outcome [13] | outcome [14] | outcome [17] | Potency [18]

CN(C)CC/C=C1/c2ccccc2COc2ccc(CC(=O)O)cc21
inactive: Potency [1] | Potency [2] | Potency [4] | Potency [5] | Potency [7] | Potency [16] | Potency [12] | outcome [13] | outcome [14] | outcome [15]

OC[C@@H](O)C(O)[C@@H](O)CO (some centres undefined)
inactive: Potency [1] | Potency [3] | Potency [4] | Potency [5] | Potency [6] | Potency [7] | outcome [8] | Potency [9] | Potency [10] | Potency [16] | Potency [11] | Potency [12] | outcome [13] | outcome [14] | Potency [18]

NCCOCCN
inactive: Potency [1] | Potency [2] | Potency [3] | Potency [4] | Potency [5] | Potency [6] | Potency [7] | outcome [8] | Potency [9] | Potency [10] | Potency [16] | Potency [11] | Potency [12] | outcome [13] | outcome [14] | outcome [17] | Potency [18]

CC(C)(CO)C(O)C(=O)NCCCO (centres undefined)
inactive: Potency [1] | Potency [2] | Potency [3] | Potency [4] | Potency [5] | Potency [6] | Potency [7] | outcome [8] | Potency [9] | Potency [10] | Potency [16] | Potency [11] | Potency [12] | outcome [13] | outcome [14] | outcome [17] | Potency [18]
